Rows were chosen to be rich in hits. Some 8.3% of all compounds tested hit in one or more screens of this group.
FMDV inh – High Throughput Screening for Foot and Mouth Disease Virus Antivirals; FMDV antiviral cell-based qHTS; Potency, µM (titrated, usually from 57.9 µM), for the others: top-dose activity change, negative = inhibition, most hits filed as inhibitors; actives 1.2% (n = 410,000); AID 1159524, 2015; calls by dose curve; tested in HEK293T cells; also: read-out not given here; potency is read from the fitted curve at half-maximal effect; nearly all actives have a fitted effect of over 45% in size
HCMV inh – qHTS Assay for inhibitors of the human cytomegalovirus (HCMV) | actives 4.5% (n = 410,000) | activity change, negative = inhibition, % at 57.5 µM | HFF cells, HCMV-luciferase reporter, 72 h; hits give low values; in the data active = activity change below about -60%; inconclusive = no clear call, values can overlap the other calls; inactive = above about -39%
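Inhibition of viral replication was scored as loss of reporter luminescence in HFFs infected with HCMV-luciferase (MOI 1 PFU/cell) for 72 h; compounds tested at 2 doses, normalized to buffer and Salinomycin controls.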
HCV inh – qHTS Assay for Inhibitors of Hepatitis C Virus (HCV); Huh7.5.1 HCVcc-Cre infection, luciferase reporter, 44 h; Potency, µM (top dose mostly 41.8 µM), for inactives: at the top dose activity change, negative = inhibition, actives largely listed as inhibitors; AID 651820, 2012; actives 3.4% (n = 340,000); also: potency is read from the fitted curve at half-maximal effect
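1,000 cells/well; 4 h culture; + compound; + HCVcc-Cre (~0.5 moi); 44 h; luciferase substrate, RT 15 min; read 15 sec.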
Lassa entry inh – qHTS for Inhibitors of binding or entry into cells for Lassa Virus; Lassa virus pseudotype entry inhibition, cell reporter; Potency, µM (titrated, usually from 37.9 µM), for inactives: top-dose activity change, negative = inhibition, most hits filed as inhibitors; actives 1.2% (n = 300,000); AID 540256, 2011; calls by dose curve; tested in HEK293 cells; also: potency is read from the fitted curve at half-maximal effect; nearly all actives have a fitted effect of over 50% in size
FBPA Giardia inh – qHTS Assay for Inhibitors of Fructose-1,6-bisphosphate Aldolase from Giardia Lamblia; AID 2451, 2010; A8B2U2; actives 0.71% (n = 290,000); Potency, µM (top dose mostly 59.6 µM), for the others: top-dose activity, negative = inhibition, usual class: inhibitors; purified Giardia FBPA; also: potency is read from the fitted curve at half-maximal effect; nearly all actives have a fitted effect of over 55% in size
Target sequence (A8B2U2 whole entry, looked up): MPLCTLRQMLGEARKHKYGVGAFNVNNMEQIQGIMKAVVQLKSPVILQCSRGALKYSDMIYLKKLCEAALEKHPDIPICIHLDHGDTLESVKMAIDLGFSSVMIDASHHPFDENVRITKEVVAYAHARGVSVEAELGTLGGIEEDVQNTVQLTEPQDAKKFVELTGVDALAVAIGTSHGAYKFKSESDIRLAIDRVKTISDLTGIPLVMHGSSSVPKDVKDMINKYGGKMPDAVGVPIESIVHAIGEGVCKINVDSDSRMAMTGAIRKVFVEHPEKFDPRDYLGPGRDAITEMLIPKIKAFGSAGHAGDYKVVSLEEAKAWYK
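Giardia FBPA (40 nM reagent) was preincubated 10 min at RT with compound (up to 57.5 uM final), then substrate plus GAPDH/TPI/NAD/arsenate coupling system with diaphorase/resazurin was added; resorufin fluorescence (525/598 nm) was read after 20 min.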
Marburg entry inh – qHTS for inhibitors of binding or entry into cells for Marburg Virus | actives 1.8% (n = 300,000) | Marburg virus pseudotyped entry inhibition, cell reporter | AID 540276, 2011 | Potency, µM (top dose mostly 37.8 µM), without a hit: at the highest dose activity change, negative = inhibition, usual class: inhibitors; calls by dose curve; tested in HEK293 cells; also: potency is read from the fitted curve at half-maximal effect
Starred values were filed as active, the others as inactive; ? = inconclusive; nt = not tested or not shown; [ ] = remark or other dose. Unless noted, calls follow the shape of the dose curve; as a rule, active = well fitted curve in the direction sought with a large enough effect; inconclusive = small, poorly fitted or top-dose-only effect, or another doubt; inactive = no such curve, though single readings can be large; an effect the other way counts as inactive or inconclusive. % is scaled to controls: 0 for no effect and ±100 for the full control effect.

SMILES	FMDV inh	HCMV inh	HCV inh	Lassa entry inh	FBPA Giardia inh	Marburg entry inh
C=C1SC(Nc2c(C)cccc2C)=NC12CCCCC2	?	?	-22.0%	?	6.6%	?
Cc1c(C)c2ccc(OCC(=O)Nc3ccccn3)c(C)c2oc1=O	-10.3%	-84.5*	5.6%	nt	-7.1%	nt
Cc1csc2nc(-c3cccc(NC(=O)c4c(F)cccc4F)c3)cn12	-10.0%	-13.2	nt	3.1%[46.1 µM]	nt	nt
CCCCS(=O)(=O)c1oc(-c2cccs2)nc1S(=O)(=O)c1ccc(F)cc1	31.6µM*	-97.8*	nt	?	nt	?
Cc1ccc(NC(=O)CCN2CCN(CCO)CC2)cc1C	-9.4%	-1.0	nt	?	nt	nt
c1ccc(CCc2nn3c(Cn4cnc5ccccc54)nnc3s2)cc1	?	-4.6	-5.1%	?	13.2%	-18.0%
O=C(N/N=C/c1ccccn1)c1cc(-c2ccc(Cl)cc2)nc2ccccc12	?	9.4	35.3%	?	12.3%	?
O=C(Nc1ccc(-c2nc3ccc(NC(=O)c4cccs4)cc3[nH]2)cc1)c1cccs1	?	-83.5*	?	?	6.5%	?
Cc1ccc(C(C)NC(=S)NC2CCCCC2)c(C)c1 (centres undefined)	-24.7%	-77.7*	?	nt	6.4%	nt
CCc1ccc(/C=C2/SC(=S)N(CCCC(=O)Nc3ccccc3C(=O)O)C2=O)cc1	?	-35.4	-5.2%	-28.5%[46.1 µM]	nt	-27.2%[46.1 µM]
CCC(C)CC(C)CC(C)C(=O)/C=C(/O)C(C)CC(C)C/C=C/C(C)C(O)C(C)C(O)CC1CCC(C)(C)O1 (centres undefined)	nt	nt	nt	nt	5.7%	nt
Cc1ccc(Cn2c(=N)n(CC(=O)c3ccccc3)c3ccccc32)cc1	-39.3%	-83.0*	10µM*	nt	-5.5%	nt
Cc1ccc(OCCOC(=O)Nc2ccccc2)cc1	1.3%	-62.0*	9.8%	13.6%	1.3%	11.8%
O=C(CCNS(=O)(=O)c1ccc2c(c1)CCN2C(=O)C1CC1)N1CCN(c2ccc(F)cc2)CC1	-27.9%	-37.5	nt	?	nt	nt
CCOC(=O)c1ccc(-[n+]2c(-c3ccccc3)cc(-c3ccccc3)cc2-c2ccccc2)cc1	-19.8%	nt	0.631µM*	nt	nt	nt
CC(C)[C@@H](CO[Si](C)(C)C(C)(C)C)N1CC=CS1(=O)=O	nt	nt	nt	7.6%[46.1 µM]	nt	nt
CC(C)C[C@@H]1NC(=O)[C@H](CCCN)NC(=O)[C@H](C(C)C)NC(=O)[C@@H]2CCCN2C(=O)[C@@H](Cc2ccccc2)NC(=O)[C@H](CC(C)C)NC(=O)[C@H](CCCN)NC(=O)[C@H](C(C)C)NC(=O)[C@@H]2CCCN2C(=O)[C@@H](Cc2ccccc2)NC1=O	6.31µM*	nt	nt	nt	nt	nt
CCc1ccc(-n2c(SCc3ccccc3F)nc3[nH]ncc3c2=O)cc1	?	-22.6	nt	?	nt	nt
COc1ccc(Br)cc1/C=C/C(=O)Nc1ccc2ccccc2c1	-6.8%	-37.3	10µM*	-1.9%	1.1%	?
NC(N)=NCCC[C@H](N)C(=O)NCC(=O)N[C@@H](CC(=O)O)C(=O)N[C@@H](CO)C(=O)O	nt	nt	nt	nt	-0.7%	nt
COc1ccc(CNC(=O)C2CCN(C(=O)c3ccc(-n4ccc5ccccc54)s3)CC2)cc1	?	4.0	nt	?	nt	nt
COc1ccc(C(O)c2nc3ccccc3n2C)cc1OC (centres undefined)	?	-88.4*	2.82µM*	-19.6%	5.9%	?
O=C(Nc1ccc2oc(-c3cccnc3)nc2c1)c1cccc(Br)c1	-0.6%	-9.7	nt	27.3%[46.1 µM]	nt	-13.1%[46.1 µM]
CCCS(=O)(=O)NCc1c(C)ncc2c1CCN(C(=O)/C=C/c1ccccc1)C2	-8.9%	nt	nt	nt	nt	nt
Cc1ccc(NC(=O)c2ccc(N/N=C/c3cccc(O)c3)c([N+](=O)[O-])c2)cc1	0.0%	-87.3*	?	?	-0.2%	?
SMILES	FMDV inh	HCMV inh	HCV inh	Lassa entry inh	FBPA Giardia inh	Marburg entry inh
CC1CCCCN1C(=O)Cn1cc(C=O)c2ccccc21 (centres undefined)	-1.5%	-22.8	-1.1%	7.6%	3.2%	15.9%
Oc1[nH]c2ccccc2c1C1=NCCCC1	17.4%	-20.6	35.5µM*	8.3%	-3.4%	7.1%
COc1ccc(O[C@H]2C=C[C@@H](c3ccccc3)O[C@H]2COC(=O)CCC(C)=NO[C@@H](C)c2cc(-c3c(C)cc(C)cc3C)no2)cc1	nt	nt	nt	nt	nt	3.1%[14.2 µM]
COc1cc(-c2cnc3ccccc3c2)cc2c1OCCN(C(=O)CCC(=O)c1ccc(F)cc1)C2	-12.4%	nt	nt	nt	nt	nt
O=C(c1ccccc1)c1ccc(OCCOCCN2CCN(Cc3ccccc3)CC2)cc1	?	-25.9	14.1µM*	-2.1%	?	?
C=CCc1ccccc1OCC(O)CN1CCN(CCN2C(=O)c3cccc4cccc(c34)C2=O)CC1 (centres undefined)	28.2µM*	-38.3	14.1µM*	?	-17.7%	11.2µM*
N#Cc1ccccc1Cn1c(=O)n(CCCC(=O)NCc2ccc3c(c2)OCO3)c(=O)c2sccc21	-9.0%	?	nt	-8.3%[46.1 µM]	nt	8.3%[46.1 µM]
O=c1c2cn[nH]c2nc(SCc2ccccc2F)n1-c1ccc(Br)cc1	-20.5%	-71.3*	?	?	-2.4%	?
CCOc1ccc(CN(C)C(C)C(=O)Nc2ccc([N+](=O)[O-])cc2Cl)cc1OC (centres undefined)	22.4µM*	?	9.1%	0.7%	-0.7%	?
COC(=O)C1(Cc2ccccc2)C=C2C(=C(c3ccccc3)C(=O)C2C)CN1 (centres undefined)	nt	nt	nt	nt	-20.4%	nt
COc1ccc(C(=O)OCC(=O)NC(=O)NCc2ccccc2)cc1[N+](=O)[O-]	-2.4%	0.0	20.3%	?	nt	-0.5%
CCOC(=O)C1=C(CNCc2ccccc2)NC(=O)NC1c1ccc(C)cc1 (centres undefined)	-21.6%	-69.7*	nt	-16.3%[46.1 µM]	nt	-24.0%[46.1 µM]
C#CCN(C[C@@H]1[C@@H](OC(=O)NCc2ccccc2)[C@@H](OC(=O)NCc2ccccc2)Cn2c(=O)n(CCCCCC)c(=O)n21)S(=O)(=O)c1ccc(C)cc1	-11.4%	3.9	nt	nt	nt	nt
C=C[C@@H]1c2cccc(C)c2N(S(=O)(=O)c2ccc(C)cc2)[C@H](c2ccc(OC(C)=O)cc2)C1(C#N)C#N	-22.1%	-79.1*	?	nt	nt	nt
CC(C)Oc1ccc(CNC(=O)c2ccc(NC(=O)c3nsc4ccccc34)cc2)cc1	-10.7%	67.8	nt	?	nt	nt
CCOC(=O)[C@]12Cc3cc(OC)ccc3[C@H]1N(CCC(=O)OC)C(=O)c1cc(OC)ccc12	20µM*	-107.4*	nt	nt	nt	nt
O=C(NNc1c2ccccc2nc2ccccc12)c1ccc(O)cc1	-4.6%	?	10µM*	?	-2.7%	5.8µM*
CN(Cc1ccc2ccccc2c1)C(=O)c1ccc(C(F)(F)F)cc1	-4.7%	-62.5*	2.2%	20.2%[46.1 µM]	11.5%	1.9%[46.1 µM]
Cc1ccc(Sc2ncccc2C(=O)O)cc1	1.6%	22.8	14.6%	7.6%	18.3%	?
O=c1cnnc(N/N=C/c2ccc3c(c2)OCO3)[nH]1	-2.2%	-14.5	22.0%	nt	-17.1%	nt
Cc1ccccc1OC1C(=O)N(Cc2ccc3c(c2)OCO3)C1c1sccc1C (centres undefined)	-29.9%	-70.6*	?	?	-8.8%	?
Cc1ccc(-n2c(=O)c3c4c(sc3n3c(C)nnc23)CO[C@H](C(C)C)C4)cc1	nt	nt	nt	nt	nt	13.5%
CCOC(=O)/C=C1\CN(Cc2cc(OC)c(OC)c(OC)c2)S(=O)(=O)c2ccccc21	-26.3%	?	3.16µM*	nt	-10.7%	nt
COc1ccccc1C(=O)N[C@@H]1c2ccccc2C2(CCN(C(=O)c3ccnn3C)CC2)[C@H]1OC	10.4%	nt	nt	nt	nt	nt
CCCCOC(=O)c1cccc(NC(=O)/C=C/c2ccccc2Cl)c1	?	-95.3*	nt	-27.7%[46.1 µM]	nt	nt
Cc1nc2cc(NC(=O)[C@@H]3C[C@@H](Sc4ccccn4)CN3Cc3cccc(Cl)c3)ccc2s1	4.9%	nt	nt	nt	nt	nt
